Experimental data: the supplement of paper PMC11732987, “Enantioselective OTUD7B fragment discovery through chemoproteomics screening and high-throughput optimisation” (Communications Chemistry, 2025)

Tests used:
Test in all cases: log2 ratio of Biotin-Ahx-Ub-VS probe labelling (fragment/DMSO); higher = less target engagement (more negative = stronger competition), active = hit call of the paper (q ≤ 0.05, log2 ratio ≤ -1)
Details in all cases: compound concentration: 200 uM; treatment time: 3 h
ALG13 = biological target: T1, ALG13 (UniProt Q9NP73)
T1 sequence (whole entry): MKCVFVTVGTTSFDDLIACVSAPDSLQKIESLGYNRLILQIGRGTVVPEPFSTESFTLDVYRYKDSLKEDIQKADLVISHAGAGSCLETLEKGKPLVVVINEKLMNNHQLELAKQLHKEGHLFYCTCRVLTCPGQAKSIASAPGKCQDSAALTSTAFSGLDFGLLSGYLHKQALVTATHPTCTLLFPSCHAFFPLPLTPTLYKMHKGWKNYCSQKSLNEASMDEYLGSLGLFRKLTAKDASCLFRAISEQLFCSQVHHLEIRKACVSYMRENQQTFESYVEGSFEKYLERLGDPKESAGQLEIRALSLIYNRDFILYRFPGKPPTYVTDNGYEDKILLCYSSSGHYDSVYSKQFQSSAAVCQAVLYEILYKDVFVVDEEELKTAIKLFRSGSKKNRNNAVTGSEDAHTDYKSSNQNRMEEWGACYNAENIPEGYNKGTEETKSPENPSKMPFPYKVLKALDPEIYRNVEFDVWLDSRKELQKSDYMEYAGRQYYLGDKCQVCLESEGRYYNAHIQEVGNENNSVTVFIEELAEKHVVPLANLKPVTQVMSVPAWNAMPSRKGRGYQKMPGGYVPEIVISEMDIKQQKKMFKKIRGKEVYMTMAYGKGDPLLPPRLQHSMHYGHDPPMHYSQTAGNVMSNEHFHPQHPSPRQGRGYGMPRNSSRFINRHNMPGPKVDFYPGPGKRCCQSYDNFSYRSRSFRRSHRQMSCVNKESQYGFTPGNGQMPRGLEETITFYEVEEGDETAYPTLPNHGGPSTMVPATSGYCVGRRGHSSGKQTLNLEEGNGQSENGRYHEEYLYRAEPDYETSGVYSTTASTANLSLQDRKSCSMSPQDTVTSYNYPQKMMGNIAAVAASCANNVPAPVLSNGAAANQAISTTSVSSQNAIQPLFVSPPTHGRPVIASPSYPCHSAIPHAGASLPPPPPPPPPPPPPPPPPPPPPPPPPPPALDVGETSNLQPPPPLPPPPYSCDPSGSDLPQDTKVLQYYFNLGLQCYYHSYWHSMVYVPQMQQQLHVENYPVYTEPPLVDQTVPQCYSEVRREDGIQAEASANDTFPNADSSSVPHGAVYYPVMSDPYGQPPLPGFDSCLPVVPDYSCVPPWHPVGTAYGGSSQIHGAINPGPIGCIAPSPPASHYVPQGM
How it was run: (§1)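 Fragment (200 µM) or vehicle was incubated for 3 h with triplicate HEK293T lysate samples of 495 µg, which were then treated with Biotin-Ahx-Ub-VS at 0.5 µM final for 1 h. Labelled DUBs were enriched on NeutrAvidin, digested with LysC and trypsin, and analysed by diaPASEF LC-MS/MS. Values are average log2 fragment/vehicle ratios from an unpaired t-test on global-median-normalised Spectronaut label-free quantities, using proteins with ≥2 unique peptides.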

ATXN3 = ATXN3 (UniProt P54252)
Sequence of ATXN3 (P54252 whole entry): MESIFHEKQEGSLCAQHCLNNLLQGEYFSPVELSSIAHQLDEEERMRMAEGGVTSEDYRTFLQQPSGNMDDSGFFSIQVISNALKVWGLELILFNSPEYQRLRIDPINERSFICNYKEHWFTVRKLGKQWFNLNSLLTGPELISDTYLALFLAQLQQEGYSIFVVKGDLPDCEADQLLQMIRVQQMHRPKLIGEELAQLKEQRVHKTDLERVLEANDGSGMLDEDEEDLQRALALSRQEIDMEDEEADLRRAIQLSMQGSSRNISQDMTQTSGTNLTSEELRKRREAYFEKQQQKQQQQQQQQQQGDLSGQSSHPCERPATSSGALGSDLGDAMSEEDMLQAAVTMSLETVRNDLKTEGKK
How it was run: as §1

BAP1 = biological target: T2, BAP1 (UniProt Q92560)
T2 sequence (whole entry): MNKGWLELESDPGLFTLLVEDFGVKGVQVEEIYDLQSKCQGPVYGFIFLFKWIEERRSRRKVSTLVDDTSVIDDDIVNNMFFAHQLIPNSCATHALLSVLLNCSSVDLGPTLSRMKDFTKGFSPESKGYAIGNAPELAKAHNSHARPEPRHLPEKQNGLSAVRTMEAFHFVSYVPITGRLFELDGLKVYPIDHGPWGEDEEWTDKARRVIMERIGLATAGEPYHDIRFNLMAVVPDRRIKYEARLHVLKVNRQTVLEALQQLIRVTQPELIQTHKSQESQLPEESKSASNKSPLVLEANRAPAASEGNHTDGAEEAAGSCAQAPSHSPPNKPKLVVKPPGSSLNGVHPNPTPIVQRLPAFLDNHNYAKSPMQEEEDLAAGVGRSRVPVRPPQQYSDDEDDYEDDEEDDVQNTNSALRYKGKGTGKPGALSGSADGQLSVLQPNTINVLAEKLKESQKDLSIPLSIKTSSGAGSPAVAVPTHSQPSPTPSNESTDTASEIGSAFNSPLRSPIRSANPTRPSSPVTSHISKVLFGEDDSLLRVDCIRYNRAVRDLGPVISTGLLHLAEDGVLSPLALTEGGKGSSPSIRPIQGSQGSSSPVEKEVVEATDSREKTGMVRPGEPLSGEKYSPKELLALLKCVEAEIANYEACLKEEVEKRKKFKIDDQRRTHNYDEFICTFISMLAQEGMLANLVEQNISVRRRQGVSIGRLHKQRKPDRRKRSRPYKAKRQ
How it was run: as §1

EIF3F = EIF3F (UniProt O00303)
Sequence of EIF3F (O00303 whole entry): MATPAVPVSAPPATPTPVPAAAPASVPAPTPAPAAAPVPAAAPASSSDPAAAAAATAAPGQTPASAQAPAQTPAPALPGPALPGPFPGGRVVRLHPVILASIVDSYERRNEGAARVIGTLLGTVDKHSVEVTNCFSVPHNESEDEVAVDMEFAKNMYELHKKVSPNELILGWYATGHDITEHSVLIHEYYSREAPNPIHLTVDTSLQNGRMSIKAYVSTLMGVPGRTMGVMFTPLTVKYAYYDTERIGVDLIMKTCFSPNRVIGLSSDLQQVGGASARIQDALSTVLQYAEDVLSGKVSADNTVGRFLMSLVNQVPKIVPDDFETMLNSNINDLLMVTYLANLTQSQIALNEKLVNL
How it was run: as §1

EIF3H = EIF3H (UniProt O15372)
Sequence of EIF3H (O15372 whole entry): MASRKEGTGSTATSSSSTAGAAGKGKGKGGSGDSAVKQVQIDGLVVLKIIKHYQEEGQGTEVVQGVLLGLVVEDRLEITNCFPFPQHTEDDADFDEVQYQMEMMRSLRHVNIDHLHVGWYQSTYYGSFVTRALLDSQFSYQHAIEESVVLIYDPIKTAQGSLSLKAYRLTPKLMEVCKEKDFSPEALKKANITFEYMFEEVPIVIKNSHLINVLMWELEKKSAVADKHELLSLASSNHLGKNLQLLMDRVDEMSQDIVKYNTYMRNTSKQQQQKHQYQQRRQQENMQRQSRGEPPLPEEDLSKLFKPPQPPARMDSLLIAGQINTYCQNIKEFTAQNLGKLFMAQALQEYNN
How it was run: as §1

FAM105A = biological target: T3, FAM105A (UniProt Q9NUU6)
T3 sequence (whole entry): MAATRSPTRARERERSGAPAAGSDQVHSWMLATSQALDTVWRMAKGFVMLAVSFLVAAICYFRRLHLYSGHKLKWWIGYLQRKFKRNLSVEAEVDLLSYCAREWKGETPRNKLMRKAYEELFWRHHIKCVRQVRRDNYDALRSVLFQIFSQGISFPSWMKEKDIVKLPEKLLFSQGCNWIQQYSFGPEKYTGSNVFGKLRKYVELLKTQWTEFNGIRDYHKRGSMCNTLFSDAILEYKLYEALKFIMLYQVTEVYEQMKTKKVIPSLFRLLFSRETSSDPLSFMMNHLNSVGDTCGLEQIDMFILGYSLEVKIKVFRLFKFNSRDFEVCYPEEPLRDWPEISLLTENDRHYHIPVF
How it was run: as §1

OTUB1 = OTUB1 (UniProt Q96FW1)
Sequence of OTUB1 (Q96FW1 whole entry): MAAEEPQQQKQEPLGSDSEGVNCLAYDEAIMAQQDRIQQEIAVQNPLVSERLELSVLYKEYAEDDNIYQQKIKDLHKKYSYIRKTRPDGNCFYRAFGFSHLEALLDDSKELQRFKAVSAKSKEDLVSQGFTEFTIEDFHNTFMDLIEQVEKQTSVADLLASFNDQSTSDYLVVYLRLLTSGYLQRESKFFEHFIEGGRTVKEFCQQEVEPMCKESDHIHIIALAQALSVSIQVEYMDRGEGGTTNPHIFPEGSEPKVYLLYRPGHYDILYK
How it was run: as §1

OTUD4 = biological target: T4, OTUD4 (UniProt Q01804)
T4 sequence (whole entry): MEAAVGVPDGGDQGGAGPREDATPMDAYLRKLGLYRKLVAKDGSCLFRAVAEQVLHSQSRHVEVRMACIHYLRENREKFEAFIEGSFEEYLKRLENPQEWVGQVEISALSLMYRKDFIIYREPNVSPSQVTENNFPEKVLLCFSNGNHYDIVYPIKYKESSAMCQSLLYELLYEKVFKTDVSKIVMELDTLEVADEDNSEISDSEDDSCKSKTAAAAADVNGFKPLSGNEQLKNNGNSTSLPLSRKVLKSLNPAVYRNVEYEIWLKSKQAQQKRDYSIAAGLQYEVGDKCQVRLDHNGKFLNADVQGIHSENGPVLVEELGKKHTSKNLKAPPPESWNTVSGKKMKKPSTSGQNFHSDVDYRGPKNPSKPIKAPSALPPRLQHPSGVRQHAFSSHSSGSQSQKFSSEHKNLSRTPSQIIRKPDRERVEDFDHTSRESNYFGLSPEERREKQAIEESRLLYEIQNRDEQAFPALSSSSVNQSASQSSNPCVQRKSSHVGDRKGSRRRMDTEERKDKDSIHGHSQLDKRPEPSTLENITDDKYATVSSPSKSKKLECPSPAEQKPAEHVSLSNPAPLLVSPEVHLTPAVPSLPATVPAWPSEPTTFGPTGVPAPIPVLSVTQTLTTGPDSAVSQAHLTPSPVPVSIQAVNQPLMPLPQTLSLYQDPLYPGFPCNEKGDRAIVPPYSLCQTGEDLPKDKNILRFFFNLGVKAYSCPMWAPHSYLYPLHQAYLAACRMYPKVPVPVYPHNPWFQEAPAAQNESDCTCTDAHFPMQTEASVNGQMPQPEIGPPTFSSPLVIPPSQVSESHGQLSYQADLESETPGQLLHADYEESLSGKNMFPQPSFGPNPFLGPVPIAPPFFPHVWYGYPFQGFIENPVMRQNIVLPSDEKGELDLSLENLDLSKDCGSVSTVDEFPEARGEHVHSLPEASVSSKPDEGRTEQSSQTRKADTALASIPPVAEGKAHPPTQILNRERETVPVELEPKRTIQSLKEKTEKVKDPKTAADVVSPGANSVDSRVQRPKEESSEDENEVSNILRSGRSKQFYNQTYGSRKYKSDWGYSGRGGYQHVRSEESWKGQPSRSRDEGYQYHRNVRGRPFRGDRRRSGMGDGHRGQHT
How it was run: as §1

OTUD5 = biological target: T5, OTUD5 (UniProt Q96G74)
T5 sequence (whole entry): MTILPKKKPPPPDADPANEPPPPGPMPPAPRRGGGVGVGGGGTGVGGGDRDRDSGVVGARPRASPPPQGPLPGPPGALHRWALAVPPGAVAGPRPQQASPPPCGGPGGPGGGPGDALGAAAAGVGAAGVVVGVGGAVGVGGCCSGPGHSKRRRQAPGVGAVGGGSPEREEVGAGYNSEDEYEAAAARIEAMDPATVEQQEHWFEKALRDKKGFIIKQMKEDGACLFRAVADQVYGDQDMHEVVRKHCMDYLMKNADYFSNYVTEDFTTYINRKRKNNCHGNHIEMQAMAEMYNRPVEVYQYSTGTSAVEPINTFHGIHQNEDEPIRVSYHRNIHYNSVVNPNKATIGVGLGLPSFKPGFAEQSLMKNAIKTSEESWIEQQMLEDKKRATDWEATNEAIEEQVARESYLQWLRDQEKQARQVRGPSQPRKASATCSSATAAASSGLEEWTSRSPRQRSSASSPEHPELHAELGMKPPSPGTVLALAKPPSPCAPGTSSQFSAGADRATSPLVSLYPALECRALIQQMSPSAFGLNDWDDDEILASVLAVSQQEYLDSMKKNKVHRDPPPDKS
How it was run: as §1

Measured: log2 ratio of Biotin-Ahx-Ub-VS probe labelling

O=C(CCl)N1CCCCCC1c1ncon1 (centres undefined)
inactive: ALG13 0.0534 | ATXN3 -0.268 | BAP1 -0.409 | EIF3F 0.0211 | EIF3H 0.132 | FAM105A 0.156 | OTUB1 0.099 | OTUD4 -0.759 | OTUD5 -0.654
